From ChEMBL document CHEMBL1961873, “Compounds: GSK PKIS; Assays: Nanosyn kinase panel” (2012) come the findings set out here.

A word on the inhibition: it is the relative decrease from the control value, in per cent.

Assay [1] concerns the target Tyrosine-protein kinase CSK (Homo sapiens) (UniProt P41240). The settings on record: at 1 µM.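 Note: each value is an averaged inhibition reading.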
The target of assay [2] is T1, Discoidin domain-containing receptor 2 (Homo sapiens) (UniProt Q16832).
T1 sequence (whole entry): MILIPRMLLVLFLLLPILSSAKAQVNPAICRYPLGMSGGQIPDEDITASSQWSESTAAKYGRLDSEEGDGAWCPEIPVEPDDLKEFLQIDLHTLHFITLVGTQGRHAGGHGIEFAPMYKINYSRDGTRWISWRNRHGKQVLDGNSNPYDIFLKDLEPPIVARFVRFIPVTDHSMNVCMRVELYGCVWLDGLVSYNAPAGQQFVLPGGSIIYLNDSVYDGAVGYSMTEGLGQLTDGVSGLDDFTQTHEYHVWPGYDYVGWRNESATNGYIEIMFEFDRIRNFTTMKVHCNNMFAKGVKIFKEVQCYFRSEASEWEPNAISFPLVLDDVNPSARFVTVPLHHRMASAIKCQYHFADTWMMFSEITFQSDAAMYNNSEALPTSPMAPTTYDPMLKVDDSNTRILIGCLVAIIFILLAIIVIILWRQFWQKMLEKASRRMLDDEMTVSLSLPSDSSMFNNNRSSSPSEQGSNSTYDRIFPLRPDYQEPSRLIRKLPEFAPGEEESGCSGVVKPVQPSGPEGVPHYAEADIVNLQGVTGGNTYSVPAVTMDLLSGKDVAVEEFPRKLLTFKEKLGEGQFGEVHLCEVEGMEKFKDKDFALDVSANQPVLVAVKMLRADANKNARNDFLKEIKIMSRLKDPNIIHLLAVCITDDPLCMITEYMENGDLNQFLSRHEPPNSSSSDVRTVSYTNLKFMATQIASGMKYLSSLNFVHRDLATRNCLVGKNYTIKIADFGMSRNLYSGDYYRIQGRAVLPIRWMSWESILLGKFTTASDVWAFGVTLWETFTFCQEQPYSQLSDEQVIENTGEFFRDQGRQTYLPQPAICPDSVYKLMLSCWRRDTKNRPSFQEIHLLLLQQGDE
The settings on record: at 0.1 µM.

Assay [3] has as its target T1, Discoidin domain-containing receptor 2 (Homo sapiens). The settings on record: at 1 µM.
Assay [4] has as its target Epidermal growth factor receptor (Homo sapiens) (UniProt P00533). The settings on record: at 0.1 µM.
Assay [5] shares this target. As to conditions: at 1 µM.
Assay [6] deals with Epidermal growth factor receptor (Homo sapiens), P00533 [L858R]. As to conditions: at 0.1 µM.
The test system is the same in assay [7]. As to conditions: at 1 µM.
Assay [8] deals with Epidermal growth factor receptor (Homo sapiens), P00533 [L861Q]. As to conditions: at 0.1 µM.
Assay [9] has the same test system. As to conditions: at 1 µM.
Assay [10] deals with Epidermal growth factor receptor (Homo sapiens), P00533 [T790M]. The settings on record: at 0.1 µM.
Assay [11] has the same test system. The settings on record: at 1 µM.
Assay [12] has as its system Epidermal growth factor receptor (Homo sapiens), P00533 [L858R,T790M]. The settings on record: at 0.1 µM.
The test system is the same in assay [13]. As to conditions: at 1 µM.
In assay [14] the target is Ephrin type-A receptor 2 (Homo sapiens) (UniProt P29317). As to conditions: at 0.1 µM.
Assay [15] has the same target. The settings on record: at 1 µM.
For assay [16], the target named is T2, Ephrin type-A receptor 3 (Homo sapiens) (UniProt P29320).
T2 sequence (whole entry): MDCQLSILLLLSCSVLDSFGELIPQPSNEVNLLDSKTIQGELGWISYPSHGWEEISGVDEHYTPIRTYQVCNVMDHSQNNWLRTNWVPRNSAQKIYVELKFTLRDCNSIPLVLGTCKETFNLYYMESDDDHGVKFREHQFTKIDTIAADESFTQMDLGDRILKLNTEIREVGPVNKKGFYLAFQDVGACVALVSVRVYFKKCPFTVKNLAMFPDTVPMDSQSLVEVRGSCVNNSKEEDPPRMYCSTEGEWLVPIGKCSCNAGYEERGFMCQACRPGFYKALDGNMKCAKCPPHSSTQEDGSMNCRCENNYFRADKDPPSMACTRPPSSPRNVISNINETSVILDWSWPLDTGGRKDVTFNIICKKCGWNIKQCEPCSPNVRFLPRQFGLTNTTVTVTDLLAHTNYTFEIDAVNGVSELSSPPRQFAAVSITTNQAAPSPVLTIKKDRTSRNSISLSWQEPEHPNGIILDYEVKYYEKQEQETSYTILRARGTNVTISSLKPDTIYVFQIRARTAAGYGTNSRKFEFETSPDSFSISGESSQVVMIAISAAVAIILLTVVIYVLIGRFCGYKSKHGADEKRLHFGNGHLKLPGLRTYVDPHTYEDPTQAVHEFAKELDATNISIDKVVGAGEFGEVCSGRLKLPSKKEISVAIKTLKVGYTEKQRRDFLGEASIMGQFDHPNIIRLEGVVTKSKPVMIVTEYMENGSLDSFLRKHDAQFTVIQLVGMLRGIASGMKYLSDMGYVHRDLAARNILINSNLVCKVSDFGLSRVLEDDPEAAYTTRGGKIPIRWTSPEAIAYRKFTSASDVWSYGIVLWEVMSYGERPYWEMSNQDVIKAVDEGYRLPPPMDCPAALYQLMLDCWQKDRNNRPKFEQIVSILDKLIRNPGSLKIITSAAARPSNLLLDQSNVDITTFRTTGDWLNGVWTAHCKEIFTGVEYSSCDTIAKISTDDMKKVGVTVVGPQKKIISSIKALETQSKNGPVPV
As to conditions: at 0.1 µM.

The target of assay [17] is T2, Ephrin type-A receptor 3 (Homo sapiens). As to conditions: at 1 µM.
In assay [18] the target is Ephrin type-A receptor 4 (Homo sapiens) (UniProt P54764). As to conditions: at 0.1 µM.
Assay [19] has the same target. The settings on record: at 1 µM.
Assay [20] has as its target T3, Ephrin type-B receptor 2 (Homo sapiens) (UniProt P29323).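 Note: reported as mean inhibition of EPHB2, from the GSK PKIS dataset.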
T3 sequence (whole entry): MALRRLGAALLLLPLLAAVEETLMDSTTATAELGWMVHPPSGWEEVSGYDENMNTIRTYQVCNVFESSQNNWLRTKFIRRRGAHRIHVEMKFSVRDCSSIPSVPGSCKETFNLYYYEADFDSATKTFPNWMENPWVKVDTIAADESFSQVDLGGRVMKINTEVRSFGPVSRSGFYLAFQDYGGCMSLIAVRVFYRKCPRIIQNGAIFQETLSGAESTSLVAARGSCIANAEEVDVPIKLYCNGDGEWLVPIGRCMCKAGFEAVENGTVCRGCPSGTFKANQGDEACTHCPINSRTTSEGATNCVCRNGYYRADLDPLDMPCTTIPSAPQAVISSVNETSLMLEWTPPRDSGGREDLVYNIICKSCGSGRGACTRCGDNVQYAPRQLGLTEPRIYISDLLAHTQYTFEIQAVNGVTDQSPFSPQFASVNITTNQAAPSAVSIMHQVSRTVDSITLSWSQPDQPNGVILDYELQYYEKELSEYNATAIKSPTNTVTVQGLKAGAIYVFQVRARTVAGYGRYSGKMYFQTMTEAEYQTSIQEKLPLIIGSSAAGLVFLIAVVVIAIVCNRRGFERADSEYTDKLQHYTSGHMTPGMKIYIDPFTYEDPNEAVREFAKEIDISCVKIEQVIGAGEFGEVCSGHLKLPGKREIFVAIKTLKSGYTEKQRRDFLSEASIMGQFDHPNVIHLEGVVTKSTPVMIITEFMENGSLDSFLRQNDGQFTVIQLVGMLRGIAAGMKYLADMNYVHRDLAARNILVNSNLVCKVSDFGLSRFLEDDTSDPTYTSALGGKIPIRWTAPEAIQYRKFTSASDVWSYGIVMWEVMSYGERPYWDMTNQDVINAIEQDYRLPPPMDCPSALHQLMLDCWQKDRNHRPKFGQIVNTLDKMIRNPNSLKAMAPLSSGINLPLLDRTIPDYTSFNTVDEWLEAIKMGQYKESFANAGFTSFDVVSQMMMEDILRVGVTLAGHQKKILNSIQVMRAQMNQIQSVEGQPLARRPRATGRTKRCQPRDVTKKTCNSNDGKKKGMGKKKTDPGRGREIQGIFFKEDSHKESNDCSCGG
The settings on record: at 0.1 µM.

Epidermal growth factor receptor (Homo sapiens), P00533 [L858R,T790M], sequence (P00533 whole entry T790M/L858R, looked up): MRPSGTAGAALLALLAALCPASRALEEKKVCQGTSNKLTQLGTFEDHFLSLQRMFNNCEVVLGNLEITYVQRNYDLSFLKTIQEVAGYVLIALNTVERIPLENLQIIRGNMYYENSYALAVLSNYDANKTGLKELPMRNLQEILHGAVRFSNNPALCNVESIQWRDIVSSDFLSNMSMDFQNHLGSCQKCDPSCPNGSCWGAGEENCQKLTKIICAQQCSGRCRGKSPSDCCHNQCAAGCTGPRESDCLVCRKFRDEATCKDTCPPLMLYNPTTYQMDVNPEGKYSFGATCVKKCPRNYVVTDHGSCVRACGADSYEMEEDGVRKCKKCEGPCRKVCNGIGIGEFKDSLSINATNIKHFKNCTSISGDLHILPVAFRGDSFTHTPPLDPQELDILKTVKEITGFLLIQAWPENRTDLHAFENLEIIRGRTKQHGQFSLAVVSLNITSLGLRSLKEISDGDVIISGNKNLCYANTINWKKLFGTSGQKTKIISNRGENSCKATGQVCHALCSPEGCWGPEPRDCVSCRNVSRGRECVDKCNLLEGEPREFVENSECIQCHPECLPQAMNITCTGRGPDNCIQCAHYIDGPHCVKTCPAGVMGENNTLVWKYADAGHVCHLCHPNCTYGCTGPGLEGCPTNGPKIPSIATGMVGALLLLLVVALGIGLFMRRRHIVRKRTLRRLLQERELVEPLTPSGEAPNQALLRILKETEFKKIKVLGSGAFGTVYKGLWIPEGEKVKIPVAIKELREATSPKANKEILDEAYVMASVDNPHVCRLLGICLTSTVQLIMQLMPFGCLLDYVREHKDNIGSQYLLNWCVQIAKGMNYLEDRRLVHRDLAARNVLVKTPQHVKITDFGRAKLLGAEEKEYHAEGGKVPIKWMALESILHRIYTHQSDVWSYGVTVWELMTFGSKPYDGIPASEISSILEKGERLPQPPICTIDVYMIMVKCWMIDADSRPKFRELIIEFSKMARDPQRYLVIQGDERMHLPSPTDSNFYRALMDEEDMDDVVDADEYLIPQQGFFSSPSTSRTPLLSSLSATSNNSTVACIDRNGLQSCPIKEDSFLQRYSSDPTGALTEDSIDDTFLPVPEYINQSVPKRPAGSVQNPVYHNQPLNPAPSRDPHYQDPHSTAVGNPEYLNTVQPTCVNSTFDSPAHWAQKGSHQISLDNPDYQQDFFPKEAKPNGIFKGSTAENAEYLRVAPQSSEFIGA
Ephrin type-A receptor 2 (Homo sapiens), sequence (P29317 whole entry): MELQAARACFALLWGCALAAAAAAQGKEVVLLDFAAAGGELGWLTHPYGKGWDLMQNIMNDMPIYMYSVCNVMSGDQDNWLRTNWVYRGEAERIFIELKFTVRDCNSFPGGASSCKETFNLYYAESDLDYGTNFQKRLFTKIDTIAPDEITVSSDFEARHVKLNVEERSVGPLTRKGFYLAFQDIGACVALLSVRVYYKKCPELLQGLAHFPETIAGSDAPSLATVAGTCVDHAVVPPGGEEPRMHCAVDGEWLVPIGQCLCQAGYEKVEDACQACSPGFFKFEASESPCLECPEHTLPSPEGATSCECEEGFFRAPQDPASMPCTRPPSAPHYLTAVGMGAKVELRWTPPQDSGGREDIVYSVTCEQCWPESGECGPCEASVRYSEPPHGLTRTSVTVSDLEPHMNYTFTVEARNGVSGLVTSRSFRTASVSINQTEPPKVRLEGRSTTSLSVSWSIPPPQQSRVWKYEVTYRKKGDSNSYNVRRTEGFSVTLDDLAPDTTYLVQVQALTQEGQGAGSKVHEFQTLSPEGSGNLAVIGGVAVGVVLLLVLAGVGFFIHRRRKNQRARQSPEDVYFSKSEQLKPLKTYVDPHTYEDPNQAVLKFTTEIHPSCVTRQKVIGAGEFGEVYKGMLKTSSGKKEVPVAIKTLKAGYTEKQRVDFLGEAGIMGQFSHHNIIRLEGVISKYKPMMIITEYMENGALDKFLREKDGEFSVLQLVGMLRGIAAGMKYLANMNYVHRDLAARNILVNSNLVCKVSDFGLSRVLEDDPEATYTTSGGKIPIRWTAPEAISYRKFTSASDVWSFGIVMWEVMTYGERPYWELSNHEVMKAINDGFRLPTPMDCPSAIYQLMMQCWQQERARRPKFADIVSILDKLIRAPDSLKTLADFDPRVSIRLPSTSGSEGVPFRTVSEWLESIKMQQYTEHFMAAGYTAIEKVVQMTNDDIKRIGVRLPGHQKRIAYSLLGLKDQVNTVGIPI
Epidermal growth factor receptor (Homo sapiens), P00533 [T790M], sequence (P00533 whole entry T790M): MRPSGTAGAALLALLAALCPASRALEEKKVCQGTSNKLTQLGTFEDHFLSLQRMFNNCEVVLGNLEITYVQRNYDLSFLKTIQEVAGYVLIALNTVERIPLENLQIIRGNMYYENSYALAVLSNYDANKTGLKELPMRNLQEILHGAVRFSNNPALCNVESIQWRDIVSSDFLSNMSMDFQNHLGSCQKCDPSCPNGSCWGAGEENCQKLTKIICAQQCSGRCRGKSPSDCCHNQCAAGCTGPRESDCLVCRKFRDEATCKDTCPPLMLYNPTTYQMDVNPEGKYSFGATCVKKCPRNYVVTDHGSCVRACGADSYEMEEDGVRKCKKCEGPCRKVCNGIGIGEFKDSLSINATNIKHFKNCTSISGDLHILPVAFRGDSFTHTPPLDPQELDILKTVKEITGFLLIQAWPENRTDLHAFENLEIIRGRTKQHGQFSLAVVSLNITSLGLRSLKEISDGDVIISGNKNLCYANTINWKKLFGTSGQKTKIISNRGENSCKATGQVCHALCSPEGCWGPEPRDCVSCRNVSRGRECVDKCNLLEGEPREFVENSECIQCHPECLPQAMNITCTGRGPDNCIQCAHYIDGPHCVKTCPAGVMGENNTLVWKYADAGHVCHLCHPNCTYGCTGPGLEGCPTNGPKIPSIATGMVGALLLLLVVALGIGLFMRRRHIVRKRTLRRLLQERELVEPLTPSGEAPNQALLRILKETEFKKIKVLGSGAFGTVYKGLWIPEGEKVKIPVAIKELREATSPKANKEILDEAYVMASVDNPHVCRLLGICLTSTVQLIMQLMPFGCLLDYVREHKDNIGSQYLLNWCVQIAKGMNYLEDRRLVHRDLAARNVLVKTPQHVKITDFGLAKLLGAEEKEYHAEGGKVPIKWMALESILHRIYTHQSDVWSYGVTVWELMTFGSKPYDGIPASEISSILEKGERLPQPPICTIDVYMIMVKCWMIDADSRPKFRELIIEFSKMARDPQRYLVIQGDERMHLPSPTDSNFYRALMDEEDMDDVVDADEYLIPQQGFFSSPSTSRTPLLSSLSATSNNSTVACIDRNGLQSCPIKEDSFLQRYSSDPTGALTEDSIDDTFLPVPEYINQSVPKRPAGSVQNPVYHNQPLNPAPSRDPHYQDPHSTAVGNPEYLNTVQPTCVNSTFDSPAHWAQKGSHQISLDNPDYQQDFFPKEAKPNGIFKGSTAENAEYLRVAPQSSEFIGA
Tyrosine-protein kinase CSK (Homo sapiens), sequence (P41240 2-450 limits assumed): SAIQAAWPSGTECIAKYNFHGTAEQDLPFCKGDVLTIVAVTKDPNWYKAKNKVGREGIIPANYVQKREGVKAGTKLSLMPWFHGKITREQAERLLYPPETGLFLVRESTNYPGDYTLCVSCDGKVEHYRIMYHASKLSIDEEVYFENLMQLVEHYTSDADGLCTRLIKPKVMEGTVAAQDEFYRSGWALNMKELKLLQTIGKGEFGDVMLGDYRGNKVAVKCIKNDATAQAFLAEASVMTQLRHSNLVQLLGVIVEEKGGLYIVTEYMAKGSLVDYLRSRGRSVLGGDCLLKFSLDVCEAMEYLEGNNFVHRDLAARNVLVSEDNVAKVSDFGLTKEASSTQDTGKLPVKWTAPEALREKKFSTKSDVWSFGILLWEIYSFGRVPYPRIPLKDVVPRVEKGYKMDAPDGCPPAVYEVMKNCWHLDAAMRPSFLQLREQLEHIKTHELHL
Epidermal growth factor receptor (Homo sapiens), sequence (P00533 whole entry): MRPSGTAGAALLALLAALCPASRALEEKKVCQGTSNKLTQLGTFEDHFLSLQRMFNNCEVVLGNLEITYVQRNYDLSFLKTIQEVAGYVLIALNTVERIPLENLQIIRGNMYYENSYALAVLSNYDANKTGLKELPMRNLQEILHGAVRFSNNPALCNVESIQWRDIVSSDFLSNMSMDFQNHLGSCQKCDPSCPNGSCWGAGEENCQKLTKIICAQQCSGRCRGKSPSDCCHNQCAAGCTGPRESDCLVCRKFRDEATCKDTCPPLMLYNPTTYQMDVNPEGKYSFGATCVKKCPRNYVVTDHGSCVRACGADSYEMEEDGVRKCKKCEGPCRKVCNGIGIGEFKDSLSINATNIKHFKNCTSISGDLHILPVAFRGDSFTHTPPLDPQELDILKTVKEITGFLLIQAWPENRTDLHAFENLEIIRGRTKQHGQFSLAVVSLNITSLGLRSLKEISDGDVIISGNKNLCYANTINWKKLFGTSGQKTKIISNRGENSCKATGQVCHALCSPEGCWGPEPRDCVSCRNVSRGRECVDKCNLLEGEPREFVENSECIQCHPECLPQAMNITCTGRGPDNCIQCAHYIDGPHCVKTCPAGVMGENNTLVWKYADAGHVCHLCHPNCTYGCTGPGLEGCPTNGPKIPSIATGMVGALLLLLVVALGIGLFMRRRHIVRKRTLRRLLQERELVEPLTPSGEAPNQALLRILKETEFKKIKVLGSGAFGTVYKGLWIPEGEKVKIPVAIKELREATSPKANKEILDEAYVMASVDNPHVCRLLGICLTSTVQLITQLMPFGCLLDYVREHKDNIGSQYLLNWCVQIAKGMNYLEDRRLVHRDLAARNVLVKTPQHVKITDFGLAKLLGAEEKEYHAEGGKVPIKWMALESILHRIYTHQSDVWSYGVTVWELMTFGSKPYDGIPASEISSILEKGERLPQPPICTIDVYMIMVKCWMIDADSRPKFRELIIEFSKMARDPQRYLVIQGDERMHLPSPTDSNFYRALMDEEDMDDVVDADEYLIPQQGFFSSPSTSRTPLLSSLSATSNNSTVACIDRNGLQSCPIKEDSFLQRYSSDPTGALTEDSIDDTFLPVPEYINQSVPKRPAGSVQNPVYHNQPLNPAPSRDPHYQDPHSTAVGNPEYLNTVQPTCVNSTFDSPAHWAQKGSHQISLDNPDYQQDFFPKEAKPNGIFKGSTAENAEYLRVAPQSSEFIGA

As to `COc1cc(Nc2ncc(-c3ccccc3)o2)cc(OC)c1`, the inhibition came to 4.79% in assay [1]; 4.48% in [2]; 7.93% in [3]; 3.35% in assay [4]; 5.26% in assay [5]; 0.1% in assay [6]. Moreover, the inhibition in assay [7] came to 1.99%; in [8], 3.52%; in [9], 5.17%; in assay [10], 1.76%; in assay [11] it was 1.99%; in assay [12], 0.93%. Further, the inhibition in assay [13] is 0.21%; in [14], 2.21%; in [15], 2.39%; in [16] it was 3.02%; in [17], 8.57%; in [18] it was 8.98%. The results for the inhibition in [19] and in assay [20] were 13.7% and 8.98%, respectively.
Regarding `FC(F)(F)CNc1nccc(-c2cnn3ncccc23)n1`, the inhibition in assay [1] came to 0.56%; in assay [2], 1.12%; in assay [3], 0.22%; in assay [4] it was 1.39%; in assay [5] it was 6.21%; in [6], 2.83%. Also, the inhibition was 0.26% in assay [7]; 0.58% in assay [8]; 0.31% in assay [9]; -0.49% in assay [10]; 0.02% in assay [11]; -1.87% in assay [12]. For the same molecule, the inhibition in assay [13] is 1.32%; in assay [14], 0.5%; in assay [15] it was -1.3%; in [16] it was 3.4%; in assay [17], 4.73%; in assay [18], 5.82%. Also, the values for the inhibition in assay [19] and in assay [20] were 7.58% and 5.3%, respectively.
As to `COc1ccc(Nc2ncc(-c3ccccc3)o2)cc1OC`, the inhibition was -1.08% in [1]; -0.12% in assay [2]; 5.66% in assay [3]; 1.83% in assay [4]; 5.16% in [5]; -1.38% in assay [6]. The inhibition is 2.96% in assay [7]; -1.19% in assay [8]; 0.83% in assay [9]; 0.72% in [10]; -1.98% in assay [11]; -0.33% in [12]. Further, the inhibition in assay [13] is -0.29%; in [14], 0.89%; in [15] it was 2.73%; in assay [16], -1.2%; in assay [17], 1.63%; in [18] it was 2.72%. In addition, the figures for the inhibition in assay [19] and in assay [20] were 1.61% and -1.69%, respectively.
For `OCCCNc1nccc(-c2c(-c3ccc(F)cc3)nn3cc(C(F)(F)F)ccc23)n1`, the inhibition in assay [1] was found to be 1.58%; in [2] it was 3.25%; in assay [3], 19.3%; in [4], 0.97%; in [5], 9.16%; in assay [6], 5.62%. The inhibition in assay [7] was 24.6%; in assay [8], 2.61%; in assay [9], 6.62%; in assay [10], 0.96%; in assay [11], -0.33%; in assay [12], -1.34%. The inhibition came out at 5.46% in [13]; 1.26% in assay [14]; 1.9% in assay [15]; 2.86% in [16]; 3.67% in assay [17]; 8.53% in [18]. Besides, the inhibition in assay [19] stood at 13.3%; in [20] it was 8.48%.
As to `COc1cc2c(cc1Nc1nc(Nc3cccc(F)c3C(N)=O)c3cc[nH]c3n1)N(C(=O)CN1CCN(C(C)C)CC1)CC2`, the inhibition is -3.02% in [1]; -1.78% in assay [2]; -0.55% in assay [3]; 2.48% in assay [4]; 17.1% in [5]; -0.57% in [6]. The inhibition in assay [7] is 15.1%; in [8], 1.65%; in assay [9] it was 13.7%; in assay [10], 2.59%; in [11] it was 27%; in assay [12], 1.09%. For the same molecule, the inhibition stood at 47.3% in assay [13]; 1.37% in [14]; 0.53% in [15]; 1.47% in [16]; 0.43% in assay [17]; 3.76% in assay [18]. Besides, the values for the inhibition in assay [19] and in assay [20] were 4.41% and 2.75%, respectively.
